Hit rate of the full screen: of about 310,000 compounds, about 11,000 (3.5%) were called active. Not shown: some 4% with an inconclusive outcome. The entries come from a sample that favours actives as a whole. Unmarked numbers belong to inactive results. The call rests on the fitted dose curve; in most records, active means well fitted inhibition curve with a large enough effect; inconclusive means small, poorly fitted or top-dose-only effect, or another doubt; inactive means no such curve, though single readings can be large or run the other way.
What follows are compounds tested against 4'-phosphopantetheinyl transferase ffp (Bacillus subtilis) (UniProt Q9F4F7) (assay: qHTS Assay for Inhibitors of Bacillus subtilis Sfp phosphopantetheinyl transferase (PPTase)). Conditions: Biochemical Sfp PPTase activity.
Procedure, shortened: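 Compounds were incubated with enzyme (final 15 nM) for 15 min at room temperature before substrate addition started the reaction. Fluorescence at 525 nm excitation, 598 nm emission was recorded immediately and after 30 minutes.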
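Further: the enzyme is Sfp with the accession as filed and its product quenches rhodamine fluorescence.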
Potency means the concentration at half of the fitted maximal effect.
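Wherever largest response in the series, negative = inhibition is given: 0% = enzyme reaction without inhibitor and -100% = no enzyme wells.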

Compound | largest response in the series, negative = inhibition [%] | Potency
CC(C)(COC(=O)Nc1ccccc1)COC(=O)Nc1ccccc1 | 5.47 | 
O=C1CSC(c2ccc(Cl)cc2)N1 (stereo unspecified) |  | 79.4 µM (active)
COc1ccc(-c2cc(C(=O)N(C)Cc3ccccc3)c3ccccc3n2)cc1 | -16.8 | 
O=S(=O)(c1ccc(NC(=S)NN=C(C2CC2)C2CC2)cc1)N1CCOCC1 |  | 44.7 µM (active)
CCCSc1nc(NCc2ccco2)c2c3c(sc2n1)COC(C)(CC)C3 (stereo unspecified) | -1.25 | 
Cc1ccc2cccc(OCCCOc3ccccc3CO)c2n1 | 13.6 | 
CC(CC(=O)N1CCN(c2ccccc2)CC1)S(=O)(=O)c1ccc2c(c1)NC(=O)CS2 (stereo unspecified) | 13.4 | 
CN(CCC(=O)Nc1cc(S(=O)(=O)N(C)C)ccc1Cl)CC(=O)Nc1ccc(F)cc1 | 13.5 | 
O=S(=O)(NC1CCCC1)c1ccc(-n2cnnn2)cc1 | 25.6 | 
O=C(NC1CCCC1)C(c1ccco1)N(C(=O)c1csnn1)c1ccccc1 (stereo unspecified) | 19.9 | 
COC(=O)c1[nH]c2ccccc2c1NC(=O)CN1CCCc2ccccc21 |  | 39.8 µM (active)
O=C(NCc1ccccc1Cl)c1ccc2c(=O)n(CC3CCCO3)c(=S)[nH]c2c1 (stereo unspecified) | 12.5 | 
O=C(N/N=C/c1ccc2c(c1)OCO2)C(=O)N1CCCC1 | 24.9 | 
CN(CC(=O)Nc1c(Cl)cccc1Cl)C(=O)c1ccncc1 | 13.1 | 
CN(C(=O)COC(=O)c1cc(-c2ccco2)nc2ccccc12)C1CCS(=O)(=O)C1 (stereo unspecified) |  | 28.2 µM (active)
O=[N+]([O-])c1ccc(N2CCN(c3ccc(F)cc3)CC2)cn1 | 10.5 | 
Cc1sc2ncn(CC(=O)NCCN(C)C)c(=O)c2c1S(=O)(=O)N1CCC(C)CC1 | 16.8 | 
Cc1ccc(NC(=O)O[C@@H]2C(=O)c3cc(Br)ccc3O[C@H]2c2ccc3c(c2)OCO3)cc1Br | -5.42 | 
COc1cc(C(C(=O)NC2CCCC2)N(C(=O)c2ccco2)c2ccccc2C(C)=O)cc(OC)c1OC (stereo unspecified) | 9.66 | 
O=C(COc1ccc(S(=O)(=O)Nc2cccc(C(F)(F)F)c2)cc1)N1CCOCC1 | 9.23 | 
CC(=O)Nc1ccc(S(=O)(=O)N2CCC(NC(=O)c3ccccc3)CC2)cc1 | 22.8 | 
NS(=O)(=O)c1ccc(CCNC(=O)c2nc(CS(=O)(=O)c3ccc(Cl)cc3)no2)cc1 | 13.4 | 
COc1ccc(C2c3[nH]c4ccccc4c3C[C@H]3C(=O)N(CC(C)C)CC(=O)N23)c(OC)c1 (stereo partly specified) | -0.0198 | 
COc1ccc(N2CCN(c3ccc([N+](=O)[O-])cc3Cl)CC2)cc1 | 2.35 | 
Cc1cc(C)c2nc(N(CCN(C)C)C(=O)/C=C/c3cccs3)sc2c1 |  | 89.1 µM (active)
CS(=O)(=O)c1sc(C(=O)NC(=S)Nc2ccc(OC(F)(F)F)cc2)c2c1C=CCC2 |  | 44.7 µM (active)

— PubChem BioAssay AID1490 (National Center for Advancing Translational Sciences (NCATS), 2009)
